Measured values reported in PubChem BioAssay (Tox21).
“And” between values parts separate entries of the source, which are not always exact repeats. Equal values may be shown once. Results filed as inconclusive are left out. Where a call stands in place of a potency, no number is given. More than one record can exist for a structure, and the calls need not agree. The source made the active and inactive calls. Calls follow the shape of the dose curve; as a rule, active = well fitted curve in the direction sought with a large enough effect in the repeat runs; inconclusive = weak or mixed curves; inactive = no such curve, though single readings can be large; an effect the other way counts as inactive or inconclusive.

How the values were obtained:
[1] = A CellTox Green Cytotoxicity Assay to monitor cytotoxicity in HEK293 cells - 24 hour (AID 1224875); also: series mostly up to about 77 µM; nearly all actives have a fitted effect of over 45% in size
Summary of the method: (§1)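 Dead-cell fluorescence measured kinetically: asymmetric cyanine dye, HEK293, 600 cells/well, 5 h settle, 23 nL cpd/DMSO, 37 C, reads 0–40 h every 8 h.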

[2] = A CellTox Green Cytotoxicity Assay to monitor cytotoxicity in HepG2 cells - 16 hour (AID 1224876); also: nearly all actives have a fitted effect of over 45% in size; also: potency is read from the fitted curve at half-maximal effect
Summary of the method: (§2)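 First, HepG2 cells (600/well) mixed with reagent were plated; second, after 5 h at 37 C they received compounds via pintool; third, fluorescence was measured at 0 h through 40 h at 8 h intervals.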

[3] = qHTS RealTime-Glo MT Cell Viability Assay in HepG2 cells - 32 hour (AID 1224877); also: nearly all actives have a fitted effect of over 55% in size; also: potency is read from the fitted curve at half-maximal effect
Summary of the method: (§3)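 Real-time, nonlytic viability: 600 HepG2 cells/well mixed with NanoLuc enzyme plus prosubstrate; 5 h settle, compound (DMSO) added by pintool; luminescence monitored over 40 h at 37 C.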

[4] = A CellTox Green Cytotoxicity Assay to monitor cytotoxicity in HepG2 cells - 24 hour (AID 1224878); also: nearly all actives have a fitted effect of over 45% in size; also: potency is read from the fitted curve at half-maximal effect
Summary of the method: as §2

[5] = A CellTox Green Cytotoxicity Assay to monitor cytotoxicity in HepG2 cells - 40 hour (AID 1224879); also: nearly all actives have a fitted effect of over 40% in size; also: potency is read from the fitted curve at half-maximal effect
Summary of the method: as §2

[6] = qHTS RealTime-Glo MT Cell Viability Assay in HEK293 cells - 0 hour (AID 1224880); also: top concentration of the series differs between compounds; nearly all actives have a fitted effect of over 45% in size
Summary of the method: (§4)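 600 HEK293 cells per well, dispensed already mixed with RealTime-Glo MT reagents. Compound dosing came 5 h later. The same wells were read for luminescence at 0, 8, 16, 24, 32 and 40 h of exposure at 37 C.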

[7] = A CellTox Green Cytotoxicity Assay to monitor cytotoxicity in HEK293 cells - 32 hour (AID 1224881); also: nearly all actives have a fitted effect of over 40% in size; also: potency is read from the fitted curve at half-maximal effect
Summary of the method: as §1

[8] = A CellTox Green Cytotoxicity Assay to monitor cytotoxicity in HepG2 cells - 0 hour (AID 1224882); also: nearly all actives have a fitted effect of over 35% in size
Summary of the method: as §2

[9] = A CellTox Green Cytotoxicity Assay to monitor cytotoxicity in HepG2 cells - 32 hour (AID 1224883); also: nearly all actives have a fitted effect of over 50% in size; also: potency is read from the fitted curve at half-maximal effect
Summary of the method: as §2

[10] = A CellTox Green Cytotoxicity Assay to monitor cytotoxicity in HEK293 cells - 8 hour (AID 1224884); also: nearly all actives have a fitted effect of over 35% in size
Summary of the method: as §1

[11] = qHTS RealTime-Glo MT Cell Viability Assay in HepG2 cells - 16 hour (AID 1224885); also: nearly all actives have a fitted effect of over 50% in size
Summary of the method: as §3

[12] = qHTS RealTime-Glo MT Cell Viability Assay in HEK293 cells - 24 hour (AID 1224886); also: nearly all actives have a fitted effect of over 50% in size; also: potency is read from the fitted curve at half-maximal effect
Summary of the method: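 Cells + reagent dispensed (600 cells/well, HEK293) → 5 h at 37 C/5% CO2 → 23 nL compound in DMSO pinned → 40 h at 37 C → luminescence read at 0, 8, 16, 24, 32, 40 h.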

[13] = qHTS RealTime-Glo MT Cell Viability Assay in HEK293 cells - 8 hour (AID 1224887); also: nearly all actives have a fitted effect of over 50% in size; also: potency is read from the fitted curve at half-maximal effect
Summary of the method: as §4

[14] = A CellTox Green Cytotoxicity Assay to monitor cytotoxicity in HEK293 cells - 16 hour (AID 1224888); also: nearly all actives have a fitted effect of over 35% in size
Summary of the method: as §1

[15] = qHTS RealTime-Glo MT Cell Viability Assay in HepG2 cells - 0 hour (AID 1224889); also: nearly all actives have a fitted effect of over 50% in size
Summary of the method: as §3

[16] = A CellTox Green Cytotoxicity Assay to monitor cytotoxicity in HepG2 cells - 8 hour (AID 1224890); also: nearly all actives have a fitted effect of over 45% in size
Summary of the method: as §2

[17] = qHTS assay to identify small molecule antagonists of the estrogen receptor alpha (ER-alpha) signaling pathway using the BG1 cell line in the presence of 0.1 nM 17-beta-estradiol - cell viability counter screen (AID 1259241); also: nearly all actives have a fitted effect of over 40% in size
Summary of the method: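 VM7Luc4E2, 4,000 cells/well, phenol red-free medium + 10% charcoal-stripped FBS; 24 hr plating; cpd + 0.1 nM E2 final, 22 hr 37C/5% CO2; CellTiter-Fluor 30 min, fluorescence.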

[18] = qHTS assay to identify small molecule antagonists of the androgen receptor (AR) signaling pathway using the MDA cell line in the presence of 0.5 nM R1881 - cell viability counter screen (AID 1259242); also: nearly all actives have a fitted effect of over 45% in size
Summary of the method: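 qHTS format. MDA-kb2 (MMTV-luc, AR/GR responsive) + cpd + 0.5 nM R1881 final, 16 hr 37C/0% CO2 → CellTiter-Fluor 30 min → fluorescence intensity.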

[19] = molecular target: Estrogen receptor (Homo sapiens) (UniProt P03372); test: qHTS assay to identify small molecule antagonists of the estrogen receptor alpha (ER-alpha) signaling pathway using the BG1 cell line in the presence of 0.1 nM 17-beta-estradiol (AID 1259244); also: nearly all actives have a fitted effect of over 50% in size
Summary of the method: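 Reporter is a stably transfected luciferase under four estrogen responsive elements in VM7Luc4E2 cells expressing native full-length ER-alpha; inhibition of 0.1 nM (final) 17beta-estradiol-driven signal over 22 h is read by luminescence.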

Sequence of Estrogen receptor (Homo sapiens) (P03372 whole entry, looked up): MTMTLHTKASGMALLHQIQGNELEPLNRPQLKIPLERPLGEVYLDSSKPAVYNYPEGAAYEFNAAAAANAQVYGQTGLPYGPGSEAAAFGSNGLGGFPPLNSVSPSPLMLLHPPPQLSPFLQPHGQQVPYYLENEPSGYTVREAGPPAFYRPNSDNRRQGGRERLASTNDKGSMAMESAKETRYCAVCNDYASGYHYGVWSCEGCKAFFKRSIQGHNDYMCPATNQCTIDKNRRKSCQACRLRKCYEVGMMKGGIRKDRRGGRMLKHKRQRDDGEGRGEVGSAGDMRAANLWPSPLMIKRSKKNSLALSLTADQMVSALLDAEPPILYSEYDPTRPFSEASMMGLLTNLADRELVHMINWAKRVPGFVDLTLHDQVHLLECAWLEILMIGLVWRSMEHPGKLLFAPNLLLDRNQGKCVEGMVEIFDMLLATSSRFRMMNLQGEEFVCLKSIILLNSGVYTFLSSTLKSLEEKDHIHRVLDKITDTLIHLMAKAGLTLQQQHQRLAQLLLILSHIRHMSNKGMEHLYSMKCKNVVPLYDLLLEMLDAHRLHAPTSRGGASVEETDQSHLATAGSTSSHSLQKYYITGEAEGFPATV

SMILES | Potency [1] | Potency [2] | Potency [3] | Potency [4] | Potency [5] | outcome [6] | Potency [7] | Potency [8] | Potency [9] | Potency [10] | Potency [11] | Potency [12] | Potency [13] | Potency [14] | Potency [15] | Potency [16] | Potency [17] | Potency [18] | Potency [19]
O=C(O)c1ccccc1O | inactive | inactive | inactive | inactive | inactive | inactive | inactive | inactive | inactive | inactive | inactive | inactive | inactive | inactive | inactive | inactive | inactive | inactive | 
CCCC[N+]1(C)CCCC1 | inactive | inactive | inactive | inactive | inactive | inactive | inactive | inactive | inactive | inactive | inactive | inactive | inactive | inactive | inactive | inactive | inactive | inactive | 
O=c1nc(O)n(Cl)c(=O)n1Cl | inactive | inactive | inactive | inactive | inactive | inactive | inactive | inactive | inactive | inactive | inactive | inactive | inactive | inactive | inactive | inactive | inactive | inactive | 
CCCCCC[n+]1ccccc1 | inactive | inactive | inactive | inactive | inactive | inactive | inactive | inactive | inactive | inactive | inactive | inactive | inactive | inactive | inactive | inactive | inactive | inactive | 
O=C(O)C(Cl)(Cl)Cl | inactive | inactive | inactive | inactive | inactive | inactive | inactive | inactive | inactive | inactive | inactive | inactive | inactive | inactive | inactive | inactive | inactive | inactive | 
Nc1ccccc1 | inactive | inactive | inactive | inactive | inactive | inactive | inactive | inactive | inactive | inactive | inactive | inactive | inactive | inactive | inactive | inactive | inactive | inactive | 
CCC[N+]1(C)CCCC1 | inactive | inactive | inactive and 49.3 µM (active) | inactive | inactive | inactive | inactive | inactive | inactive | inactive | inactive | inactive | inactive | inactive | inactive | inactive | inactive | inactive | 
C1CCC(NC2CCCCC2)CC1 | inactive | inactive | inactive | inactive | inactive | inactive | inactive | inactive | inactive | inactive | inactive | inactive | inactive | inactive | inactive | inactive | inactive | inactive | inactive
COP(=O)(OC)C(O)C(Cl)(Cl)Cl (configuration not stated) | inactive | inactive | inactive | inactive | inactive | inactive | inactive | inactive | inactive | inactive | inactive | inactive | inactive | inactive | inactive | inactive | inactive | inactive | 
CCCCCCCCn1cc[n+](C)c1 | inactive | inactive | inactive | inactive | inactive | inactive | 21.7 µM (active) and inactive | inactive | inactive | inactive | inactive | 3.86 µM (active) and 4.41 µM (active) | inactive | inactive | inactive | inactive |  |  | 
COc1ccc(N)cc1 | inactive | inactive and 195 nM (active) | inactive | inactive and 219 nM (active) | inactive and 245 nM (active) | inactive | inactive | inactive | inactive and 245 nM (active) | inactive | inactive | inactive | inactive | inactive | inactive | inactive |  | inactive | 
O=[N+]([O-])O | inactive | inactive | inactive | inactive | inactive | inactive | inactive | inactive | inactive | inactive | inactive | inactive | inactive | inactive | inactive | inactive | inactive | inactive | 
CCCCCCn1cc[n+](C)c1 | inactive | inactive | inactive and 50 µM (active) | inactive | inactive | inactive | inactive | inactive | inactive | inactive | inactive | 22.2 µM (active) and 14 µM (active) and 17.7 µM (active) | inactive | inactive | inactive | inactive | inactive |  | 
CCCn1cc[n+](C)c1 | inactive | inactive | inactive | inactive | inactive | inactive | inactive | inactive | inactive | inactive | inactive | inactive | inactive | inactive | inactive | inactive |  | inactive | 
COCC(=O)N(c1c(C)cccc1C)C(C)C(=O)OC (configuration not stated) | inactive | inactive | inactive | inactive | inactive | inactive | inactive | inactive | inactive | inactive | inactive | inactive | inactive | inactive | inactive | inactive | inactive | inactive | inactive
O=C(O)CC(O)(CC(=O)O)C(=O)O | inactive | inactive | inactive | inactive | inactive | inactive | inactive | inactive | inactive | inactive | inactive | inactive | inactive | inactive | inactive | inactive | inactive | inactive | 
COc1ccccc1N | inactive | inactive | inactive | inactive | inactive | inactive | inactive | inactive | inactive | inactive | inactive | inactive | inactive | inactive | inactive | inactive | inactive | inactive | 
CCCCCCCCCCn1cc[n+](C)c1 | inactive | inactive | inactive | 44.1 µM (active) and inactive | 44.1 µM (active) and 48.9 µM (active) | inactive | inactive | inactive | 44.1 µM (active) and 54.9 µM (active) | inactive | inactive | 389 nM (active) | inactive and 1.74 µM (active) | inactive | inactive | inactive | inactive | inactive | 
O=C(O)CCl | inactive | inactive | inactive | inactive | inactive | inactive | inactive | inactive | inactive | inactive | inactive | inactive | inactive | inactive | inactive | inactive | inactive | inactive | 
CCC[N+]1(C)CCCCC1 | inactive | inactive | inactive and 34.8 µM (active) | inactive | inactive | inactive | inactive | inactive | inactive | inactive | inactive | inactive | inactive | inactive | inactive | inactive | inactive | inactive | 
CCCCCCCCCCCC(=O)O | inactive | inactive | inactive | inactive | inactive | inactive | inactive | inactive | inactive | inactive | inactive | inactive | inactive | inactive | inactive | inactive |  | inactive | 
CCCCn1cc[n+](C)c1 | inactive | inactive | inactive and 44.3 µM (active) | inactive | inactive | inactive | inactive | inactive | inactive | inactive | inactive | inactive | inactive | inactive | inactive | inactive |  | inactive | 
CCn1cc[n+](C)c1C | inactive | inactive | inactive | inactive | inactive | inactive | inactive | inactive | inactive | inactive | inactive | inactive | inactive | inactive | inactive | inactive |  | inactive | 
CC(=O)O | inactive | inactive | inactive | inactive | inactive | inactive | inactive | inactive | inactive | inactive | inactive | inactive | inactive | inactive | inactive | inactive |  | inactive | 
CCOP(=S)(OCC)Oc1ccc2c(C)c(Cl)c(=O)oc2c1 | inactive | inactive | inactive | inactive | inactive | inactive | inactive | inactive | inactive | inactive | inactive | 14 µM (active) and 43.6 µM (active) and inactive | 12.4 µM (active) and 38.9 µM (active) and inactive | inactive | inactive | inactive |  | inactive | 
